Results filed as inconclusive are left out. Entries that show only a call come without a potency. Active and inactive are the calls of the source. Calls come from the whole dose curve; as a rule, active = well fitted inhibition curve with a large enough effect; inconclusive = small, poorly fitted or top-dose-only effect; inactive = flat fitted curve, though single readings scatter.

In PubChem BioAssay (NCATS) one finds Potency data, which are given here for 31 molecules.
Potency is the fitted concentration of half-maximal effect.

A short description of the assay: qHTS to identify inhibitors of the type 1 interferon - major histocompatibility complex class I in skeletal muscle: primary screen against the NCATS LOPAC collection (AID 1347405).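 Note: lytic HiBiT luminescence reporting HLA-B protein level.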 As to conditions: iHSKM muscle cells, IFN-b-induced MHC-I HiBiT luminescence, 24 h; series mostly up to 45.9 µM. An excerpt:
Assay Submitter (PI): Travis B. Kinder Ph.D. & James Inglese Ph.D.
Assay Development and Screening Technology Laboratory (ADST)
National Center for Advancing Translational Sciences (NCATS), Rockville, MD
National Institute of Health (NIH), Bethesda, Maryland
Idiopathic inflammatory myopathies, collectively referred to as myositis, are a group of rare autoimmune diseases characterized by skeletal muscle inflammation, weakness, and usually accompanied by systemic pathologies of the skin, lungs, or vasculature. Current immunosuppressive therapies and glucocorticoids are often not curative and are accompanied by harsh side effects, especially in children with juvenile myositis. We initiated a drug repurposing and development program to identify more targeted, less toxic therapeutics to treat myositis. Although its cause is not known, muscle from a subset of patients have an abundance of the inflammatory type 1 interferon (IFN) and a down-stream product major histocompatibility complex class I (MHC class I), which are both thought to contribute to damage and weakness. We conducted quantitative high throughput screening on 6,576 compounds (4,679 unique) through a series of cell-based assays to identify those that inhibit the IFN-stimulated expression of MHC class I in muscle precursor cells (myoblasts). The compound identification and evaluation strategy utilized a primary screen with reporter-tagged MHC class I in genome-engineered myoblasts, ATP content counter screen for viability, HLA-ABC immunofluorescence secondary screen, and HLA-B RT-qPCR tertiary screen.
The primary screen utilized CRISPR/Cas9 genome-engineering of immortalized human myoblasts, C25cl48, where a pro-luminescent reporter HiBit was fused to the C-terminus of endogenous MHC class I allele HLA-B*08:01 (HLA-B HiBit myoblasts). HiBit is an 11 amino acid fragment of NanoLuc luminescent reporter (Promega Corporation), and when complexed to the larger LgBit fragment, the reconstituted enzyme produces light in the presence of furimazine substrate (Schwinn et al., 2018). Briefly, HLA-B HiBit myoblasts were plated into 1536-well plates, treated with 4.0 ng/ml human IFN-beta and 1,280 compounds from the Library of Pharmacologically Active Compounds 1280 library (LOPAC1280, Sigma Aldrich) in a 7-point, 1:4.3 titration with a high final concentration of 46 uM. After 24 hrs of treatment, cells were assayed by Nano-Glo HiBiT Lytic Detection System (Promega) and luminescence measured by a ViewLux 1430 Ultra HTS (Perkin Elmer).
Schwinn MK, Machleidt T, Zimmerman K, Eggers CT, Dixon AS, Hurst R, Hall MP, Encell LP, Binkowski BF, Wood K V. 2018. CRISPR-Mediated Tagging of Endogenous Proteins with a Luminescent Peptide. ACS Chem Biol 13:467-474. doi:10.1021/acschembio.7b00549
PROTOCOL TABLE (as described by Inglese et al., 2007)
SEQUENCE No. (e.g., 1, 2, 3, etc.); […] (e.g., Cells, Incubation, Reagent, etc.); VALUE; DESCRIPTION
1a; Cells; 5 uL; Use a Multidrop Combi (Thermo Scientific) to seed 350 cells/well into nine Greiner 1536 well white/solid bottom, high base, TC plates in 5 ul/well of iHSKM growth medium (GM) without dexamethasone into columns 1+2. Add metal lids with gas-exchange holes
1b; Cells; 5 uL; Use a Multidrop Combi (Thermo Scientific) to seed 350 cells/well into nine Greiner 1536 well white/solid bottom, high base, TC plates in 5 ul/well of iHSKM GM without dexamethasone + 4 ng/ml IFN-b into columns 3 - 48. Add metal lids with gas-exchange holes
2; Incubate; 1 hr; Incubate at 37 C, 5% CO2, 95% RH
3; Compounds; 23 nl; Use Pin Tool (Wako) to transfer DMSO control, ruxolitinib IFN-b inhibitor control [High Concentration = 80 uM final, 16-pt, 1:2 in duplicate], and library compounds in DMSO
4; Incubate; 24 hrs; Incubate at 37 C, 5% CO2, 95% RH
5; Dispense; 2.5 ul; Use BioRAPTR FRD (Beckman Coulter) to add HiBit lytic reagent
6; Incubate; 10 min; Incubate in the dark at ambient temperature for lysis
[…]
Background: In qHTS, concentration-response curves come from the screen itself.
With `O=c1c(O)c(-c2cc(O)c(O)c(O)c2)oc2cc(O)cc(O)c12`, the Potency entry is “inactive”.

Turning to `C[C@@H](N)C1CCC(C(=O)Nc2ccncc2)CC1` (stereo partly specified), the Potency entry is “inactive”.

For the molecule `C[C@@H](c1ncncc1F)[C@](O)(Cn1cncn1)c1ccc(F)cc1F`, the Potency result is “inactive”.

With `O=C(CCc1ccc(O)cc1)c1c(O)cc(O)cc1O`, the Potency entry is “inactive”.

Turning to `O=c1c(O)c(-c2ccc(O)cc2O)oc2cc(O)cc(O)c12`, the Potency entry is “inactive”.

As to `O=C(O)c1cccnc1Nc1cccc(C(F)(F)F)c1`, the Potency entry is “inactive”.

Turning to `Clc1ccc2c(N3CCN(CCCN4CCN(c5ccnc6cc(Cl)ccc56)CC4)CC3)ccnc2c1`, the Potency result is “inactive”.

Consider `CCOC(=O)C1=C(O)C(=O)N(Cc2ccccc2)C1`, for which the Potency entry is “inactive”.

As to `O=C1c2c(O)cc(O)cc2OC(c2ccc(O)c(O)c2)C1O` (stereo unspecified), the Potency result was “inactive”.

For the molecule `NNc1nncc2ccccc12`, the Potency entry was “inactive”.

For `CC1(C)NC(=O)N(c2ccc([N+](=O)[O-])c(C(F)(F)F)c2)C1=O`, the Potency entry is “inactive”.

Consider `Cc1cc(O)c2c(c1)C(=O)c1cc(O)cc(O)c1C2=O`, for which the Potency entry was “inactive”.

Consider `COc1ccccc1N1CCN(CCN(C(=O)C2CCCCC2)c2ccccn2)CC1`, for which the Potency result is “inactive”.

Consider `CNC[C@H](O)c1ccc(O)c(O)c1`, for which the Potency entry is “inactive”.

With `O=c1ccc2ccc(O)c(O)c2o1`, the Potency entry is “inactive”.

`CN(C)C(=O)[C@H](O)[C@H](Cc1ccccc1)NC(=O)c1cc2cc(Cl)ccc2[nH]1`: the Potency entry is “inactive”.

With `CC(=O)NC[C@H]1CN(c2ccc(N3CCOCC3)c(F)c2)C(=O)O1`, the Potency result is “inactive”.

Consider `COc1cc2c(cc1OC)C1CC(=O)C(CC(C)C)CN1CC2` (stereo unspecified), for which the Potency result is “inactive”.

Regarding `O=C(c1ccccc1)c1ccc2n1CCC2C(=O)O` (stereo unspecified), the Potency result is “inactive”.

`c1cnc2cc3c(cc2n1)C1CNCC3C1`: the Potency entry was “inactive”.

As for `Cc1c(OCC(F)(F)F)ccnc1CS(=O)c1nc2ccccc2[nH]1` (stereo unspecified), the Potency result was “inactive”.

In the case of `C[C@H](Cc1ccc(O)c(O)c1)[C@@H](C)Cc1ccc(O)c(O)c1`, the Potency entry is “inactive”.

Regarding `CN(C)CCCC1(c2ccc(F)cc2)OCc2cc(C#N)ccc21` (stereo unspecified), the Potency entry is “inactive”.

As to `COc1ccc2cc([C@H](C)C(=O)O)ccc2c1`, the Potency result is “inactive”.

Regarding `CC1(C)C(=O)N(CCN2CCC(C(=O)c3ccc(F)cc3)CC2)c2ccccc21`, the Potency result was “inactive”.

As for `NCCCCNCCCN`, the Potency result is “inactive”.

For `CC(=O)N1CCN(c2ccc(OC[C@H]3CO[C@](Cn4ccnc4)(c4ccc(Cl)cc4Cl)O3)cc2)CC1`, the Potency result was “inactive”.

`O=Nc1c(-c2c(O)[nH]c3cc(Br)ccc23)[nH]c2ccccc12`: the Potency was 15.8 µM (active).

On to `CCOC(=O)C(C)Oc1cccc2c(=O)n(CC(=O)Nc3ccc4c(c3)OCCO4)ccc12` (stereo unspecified), for which the Potency entry was “inactive”.

For the molecule `Cc1cccc(C#Cc2ccccc2)n1`, the Potency entry was “inactive”.

As to `Cc1cc(Cl)ccc1OCCCC(=O)NO`, the Potency entry was “inactive”.
